# According to the supplement of paper PMC12297408:
# Values without a mark were called inactive.
# Test system: Plasmodium falciparum NF54/iGP1_RE9H ulg8 stage V gametocytes
# Assay: gametocyte viability (luciferase signal relative to DMSO control) (% of DMSO control); higher = less gametocytocidal activity, active = 50 or less
# Conditions: exposure time: 72 h
# Procedure, shortened: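 NF54/iGP1_RE9Hulg8 stage V gametocytes (day 12; ~2.5% gametocytemia, 3% hematocrit) in medium with 0.5% Albumax II were added to 96-well plates of nanolitre-spotted compounds (10 mM DMSO stocks), giving 10 µM or 1 µM, one well each. Plates were incubated 72 h at 37 °C. Then 90 µl was mixed with 10 µl D-luciferin (30 mg/ml) and luminescence was read on an IVIS Lumina II. Viability is relative to the mean of plate DMSO vehicle controls.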
Structure (SMILES),gametocyte viability (concentration: 1 µM),gametocyte viability (concentration: 10 µM)
O=S(=O)(c1cccc2c(I)cccc12)N1CCCNCC1,102,94.1
Cc1ccc(-n2nc(C(C)(C)C)cc2NC(=O)Nc2ccc(OCCN3CCOCC3)c3ccccc23)cc1 [BIRB 796 (Doramapimod)],96,98.8
COc1ncc(-c2ccc3nccc(-c4ccnnc4)c3c2)cc1NS(=O)(=O)c1ccc(F)cc1F,100,103
CCCCCCCCCCCCC/C=C/[C@@H](O)[C@@H](N)CO [D-erythro-Sphingosine],113,119
CC1(COc2ccc3c(c2)ncn3-c2ccc3cccc(N4CCC(N)CC4)c3n2)COC1,125,112
O=C(O)c1ccc2c(c1)nc(Nc1cccc(Cl)c1)c1ccncc12,101,107
Clc1ccc(C2(c3ccc(-c4cn[nH]c4)cc3)CCNCC2)cc1,112,76.9
COc1cccc2cc(-c3nc([C@H]4CC[C@H](C(=O)O)CC4)n4ncnc(N)c34)[nH]c12,108,109
N#C/C(=C\c1ccc(O)c(O)c1)C(=O)Nc1ccccc1,99.6,104
O=c1ncn2nc(Sc3ccc(F)cc3F)ccc2c1-c1c(Cl)cccc1Cl,95.2,103
COc1cc2ncnc(Nc3cccc(Br)c3)c2cc1OC,95.6,114
CC(C)c1cnn2c(NCc3ccccc3)cc(NCCCCCCN)nc12,102,86.5
Cn1c(=O)c(F)c(Nc2ccc(I)cc2F)c2c(=O)n(C[C@@H](O)CO)cnc21,108,114
CCS(=O)(=O)Nc1ccc2[nH]c(O)c(C(=Nc3ccc(CN4CCCCC4)cc3)c3ccccc3)c2c1 [Hesperadin],110,108
N#CC(=C(/N)Sc1ccccc1N)/C(C#N)=C(/N)Sc1ccccc1N,100,103
CO[C@H]1C[C@@H]2CC[C@@H](C)[C@@](O)(O2)C(=O)C(=O)N2CCCC[C@H]2C(=O)O[C@H]([C@H](C)C[C@@H]2CC[C@@H](OP(C)(C)=O)[C@H](OC)C2)CC(=O)[C@H](C)/C=C(\C)[C@@H](O)[C@@H](OC)C(=O)[C@H](C)C[C@H](C)/C=C/C=C/C=C/1C [Deforolimus (Ridaforolimus)],90.2,86.2
O=C1NC(=O)/C(=C/c2ccc3nccc(-c4ccncc4)c3c2)S1,101,103
CC(C)(C)n1nc(-c2ccc(Cl)cc2)c2c(N)ncnc21,97,99.4
CC(=O)Nc1cccc(-n2c(=O)n(C3CC3)c(=O)c3c(Nc4ccc(I)cc4F)n(C)c(=O)c(C)c32)c1,102,82.7
CO[C@@H](C(=O)N1Cc2[nH]nc(NC(=O)c3ccc(N4CCN(C)CC4)cc3)c2C1)c1ccccc1,89.5,71.6

Structure (SMILES),gametocyte viability (concentration: 1 µM),gametocyte viability (concentration: 10 µM)
COc1ccc(-c2cc3c(C)nc(N)nc3n([C@H]3CC[C@H](OCCO)CC3)c2=O)cn1,95.3,84.2
COc1cc2c(Nc3ccc(NC(=O)c4ccccc4)cc3)ncnc2cc1OCCCN1CCOCC1,92.3,92.5
CNC(=O)c1cc(Oc2ccc(NC(=O)Nc3ccc(Cl)c(C(F)(F)F)c3)c(F)c2)ccn1 [Regorafenib (BAY 73-4506)],95.1,99.1
CO[C@H]1C[C@@H]2CC[C@@H](C)[C@@](O)(O2)C(=O)C(=O)N2CCCC[C@H]2C(=O)O[C@H]([C@H](C)C[C@@H]2CC[C@@H](O)[C@H](OC)C2)CC(=O)[C@H](C)/C=C(\C)[C@@H](O)[C@@H](OC)C(=O)[C@H](C)C[C@H](C)/C=C/C=C/C=C/1C [Rapamycin (Sirolimus)],99.3,79.7
"Cc1cc(Nc2cc(N3CCN(C)CC3)nc(Sc3ccc(NC(=O)C4CC4)cc3)n2)n[nH]1 [VX-680 (MK-0457, Tozasertib)]",97.5,84.3
Cc1c(CN2CCN(C(=O)[C@H](C)O)CC2)sc2c(N3CCOCC3)nc(-c3cnc(N)nc3)nc12,106,109
C#Cc1cccc(Nc2ncnc3cc(OCCOC)c(OCCO)cc23)c1 [OSI-420 (Desmethyl Erlotinib)],92.8,97
Cc1[nH]c(/C=C2\C(=O)Nc3ccccc32)c(C)c1CCC(=O)O,96.9,105
CCCCCCCCCCCCCCCC(=O)OC(CC(=O)[O-])C[N+](C)(C)C (racemic) [Palmitoyl-DL-carnitine],100,108
CCN1CCN(Cc2ccc(-c3cc4c(N[C@H](C)c5ccccc5)ncnc4[nH]3)cc2)CC1,96.1,52.6
COC(=O)/C=C/c1cc(O)ccc1O [Erbstatin analog],97.8,99.1
CC[C@@H]1C(=O)N(C)c2cnc(Nc3ccc(C(=O)NC4CCN(C)CC4)cc3OC)nc2N1C1CCCC1,80.6,63.5
C=CC(=O)Nc1cc2c(Nc3ccc(F)c(Cl)c3)ncnc2cc1OCCCN1CCOCC1 [CI-1033 (Canertinib)],97.8,100
N#Cc1c(O)c2c(-c3ccc(-c4ccccc4O)cc3)csc2[nH]c1=O,97.7,105
Nc1cc(C(F)(F)F)c(-c2cc(N3CCOCC3)nc(N3CCOCC3)n2)cn1,107,98.6
CCCNC(=O)Nc1ccc(Oc2ncnc3cc(OC)c(OC)cc23)cc1Cl,97.6,104
Fc1cc(-c2cccc3ncc(-c4cnn(C5CCNCC5)c4)nc23)cc(F)c1CN1CCOCC1,107,80
COc1cc(Nc2ncc(F)c(Nc3ccc4c(n3)NC(=O)C(C)(C)O4)n2)cc(OC)c1OC [R406(free base)],96.3,103
Cc1ncc(-c2ccnc(Nc3ccc(S(C)(=O)=O)cc3)n2)n1C(C)C,115,119
COc1cc2nccc(Oc3ccc(NC(=O)C4(C(=O)Nc5ccc(F)cc5)CC4)cc3)c2cc1OC [XL-184 free base (Cabozantinib)],100,83.1
